HEK293 cAMP cs = counter-screen for TSHR agonists: cAMP increase in parental HEK293; parental HEK293 CNG cAMP sensor, membrane potential fluorescence; Potency, µM (doses to about 57.1 µM), for inactives: at the top dose activation, most hits filed as activators; hit rate 2.5% among 73,000; further: % of control where 0% means no effect; nearly all actives have a fitted effect of over 55% in size
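Parental HEK 293 cells stably expressing a cAMP-gated CNG channel were loaded with membrane potential dye containing 100 uM RO 20-1724 for 60 min. Compound added for 30 min; depolarization read as fluorescence intensity at 590 nm.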
CRE Fsk mod = CRE-bla signaling modulation under forskolin stimulation | hit rate 2.5% among 71,000 | Potency, µM (highest dose often 38.2 µM), inactives show at the highest dose activity change, negative = inhibition, usual class: activators | CHO CRE-bla reporter (cAMP response element driving beta-lactamase), forskolin EC10, beta-lactamase ratio; active means well fitted activation curve with a large enough effect in the signal ratio, with a control signal flat, not every such curve was filed as active; inconclusive means small, poorly fitted or top-dose-only effect, or effect the other way, or a change in a side signal; the % refers to the signal ratio; further: % of control where 0% means no effect
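Using CellSensor CRE-bla CHO cells in Opti-MEM with 0.5% dialyzed FBS, compounds were titrated with EC10 NKH 477 for 3 h at 37 °C. CCF4 ratio (460/530 nm) gave %Activity; AC50 derived.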
Tau filament bind = binders of human tau filaments; P10636; recombinant tau filaments, thioflavin S fluorescence, 15 h; filaments grown with octadecylsulfate alongside compound; Potency, µM (doses to about 57.1 µM), for inactives: at the top dose activity change, negative = inhibition; hit rate 2% among 71,000;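 further: on the % scale 0 is the no-effect control and ±100 the full control effect; actives lower thioflavin S fluorescence by blocking filaments or displacing dye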
Target sequence (P10636 whole entry, looked up): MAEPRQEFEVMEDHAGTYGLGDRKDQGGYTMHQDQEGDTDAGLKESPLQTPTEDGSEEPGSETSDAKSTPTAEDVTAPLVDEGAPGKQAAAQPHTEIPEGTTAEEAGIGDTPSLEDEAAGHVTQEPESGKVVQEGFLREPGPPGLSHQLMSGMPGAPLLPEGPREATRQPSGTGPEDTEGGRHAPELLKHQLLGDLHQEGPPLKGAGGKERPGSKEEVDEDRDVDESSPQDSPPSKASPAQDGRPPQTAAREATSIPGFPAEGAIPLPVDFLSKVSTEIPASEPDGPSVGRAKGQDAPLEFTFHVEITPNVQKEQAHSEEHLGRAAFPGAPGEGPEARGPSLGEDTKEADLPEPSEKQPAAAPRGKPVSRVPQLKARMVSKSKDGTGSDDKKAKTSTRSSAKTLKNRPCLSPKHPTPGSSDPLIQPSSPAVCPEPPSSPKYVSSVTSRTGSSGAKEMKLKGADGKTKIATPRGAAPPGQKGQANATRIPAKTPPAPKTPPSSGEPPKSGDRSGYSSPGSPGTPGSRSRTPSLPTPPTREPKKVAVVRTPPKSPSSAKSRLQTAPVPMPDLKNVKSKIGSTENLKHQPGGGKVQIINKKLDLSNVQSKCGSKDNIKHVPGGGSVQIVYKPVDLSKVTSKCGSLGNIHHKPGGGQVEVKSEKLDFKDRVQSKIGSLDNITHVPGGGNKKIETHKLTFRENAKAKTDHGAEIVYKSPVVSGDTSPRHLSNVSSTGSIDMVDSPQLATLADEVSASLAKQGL
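Thioflavine S fluorescence (ex 450, em 510 nm) reports filaments formed from 1 uM human tau plus 30 uM ODS over 15 h at 37 C (10 mM HEPES pH 7.4, 100 mM NaCl, 5 mM DTT); compounds displacing dye or blocking filaments lower signal.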
ERK AVP inh = vasopressin-driven ERK pathway inhibition. HEK293-V1b, vasopressin-stimulated pERK AlphaScreen. Potency, µM (highest dose often 57.5 µM), inactives show at the top dose activity, negative = inhibition, most hits filed as inhibitors. hit rate 0.99% among 72,000; further: on the % scale 0 is the no-effect control and ±100 the full control effect; nearly all actives have a fitted effect of over 55% in size
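qHTS, compounds titrated on V1b-expressing HEK293 cells. Preincubation 30 min at 37C, vasopressin 25 nM for 5 min, lysis 10 min, bead incubation 5 hr at room temperature.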
TSHR ag = agonists of human thyroid stimulating hormone receptor | Potency, µM (series often up to 57.1 µM), for inactives: at the top dose activation, actives largely listed as activators | HEK293-CNG-TSHR cells (CNG channel as cAMP sensor), membrane potential dye, cAMP | P16473 | hit rate 0.48% among 73,000; active means well fitted activation curve with a large enough effect in the main read-out, with a control signal flat, not every such curve was filed as active; inconclusive means small, poorly fitted or top-dose-only effect, or a change in a side signal; inactive means no such curve, though single readings can be large or run the other way; % of control where 0% means no effect;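 further: the control signal comes from parental cells without the receptor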
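HEK 293 cells stably expressing TSHR and a modified CNG channel, with CNG-only parental cells as counterscreen, were preloaded 60 min at room temperature with membrane potential dye containing 100 uM RO 20-1724. Compound exposure was 30 min, and depolarization was read as fluorescence at 590 nm.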
An asterisk follows results filed as active; ! = a repeat was not active; [ ] = dose if it differs, or a comment. The list is not random: actives were taken first. Their share in the collection is about 7.6%. Unless noted, the call rests on the fitted dose curve; in most records, active means well fitted curve in the direction sought with a large enough effect; inconclusive means small, poorly fitted or top-dose-only effect, or another doubt; inactive means no such curve, though single readings can be large; an effect the other way counts as inactive or inconclusive. Potency means the concentration at half of the fitted maximal effect.

What do the screens show for `O=c1[nH]oc2c1CCNC2`?
HEK293 cAMP cs: -3%; CRE Fsk mod: -12%; Tau filament bind: 32µM*!; ERK AVP inh: 8%; TSHR ag: 12%

Results for COc1ccc2c(c[n+](C)c3c4cc5c(cc4ccc23)OCO5)c1OC ?
HEK293 cAMP cs: -35%; CRE Fsk mod: inconclusive; Tau filament bind: 32µM*; ERK AVP inh: inconclusive; TSHR ag: inconclusive

How did c1ccc2c(c1)Sc1ccccc1N2C[C@H]1CN2CCC1CC2 do in these assays?
HEK293 cAMP cs: -3%[11.4 µM]; CRE Fsk mod: -5%[7.6 µM]; Tau filament bind: 1.6µM*; ERK AVP inh: -2%[11.5 µM]; TSHR ag: 2%[11.4 µM]

How did COc1ccccc1OCCCn1cc(C(=O)c2ccco2)c2ccccc21 do in these assays?
HEK293 cAMP cs: 32µM*; CRE Fsk mod: 0%; Tau filament bind: 5%; ERK AVP inh: -2%; TSHR ag: inconclusive

How did CN[C@H]1[C@H](C)O[C@@H](O[C@@H]2C/C=C(/C)C/C(C)=C\C=C/CC[C@@H](C)CNC(=O)/C=C\C=C/[C@H]2C)C[C@@H]1O do in these assays?
HEK293 cAMP cs: 4%[11.4 µM]; CRE Fsk mod: 20%[7.6 µM]; Tau filament bind: 196%[11.4 µM]; TSHR ag: -1%[11.4 µM]

What do the screens show for `O=C(O)/C=C\c1ccc[c]([Sb](=[O])([OH])[OH])c1`?
HEK293 cAMP cs: 0%[11.4 µM]; CRE Fsk mod: inconclusive; Tau filament bind: 5%[11.4 µM]; ERK AVP inh: 6%[11.5 µM]; TSHR ag: -7%[11.4 µM]

What do the screens show for `Nc1ccc(Cl)cc1N`?
HEK293 cAMP cs: -5%; CRE Fsk mod: 2%; Tau filament bind: 2.5µM*; ERK AVP inh: 4%; TSHR ag: inconclusive

Results for c1ccc(Nc2ccc(Nc3ccccc3)cc2)cc1 ?
HEK293 cAMP cs: -54%; CRE Fsk mod: -17%; Tau filament bind: 13µM*; ERK AVP inh: inconclusive; TSHR ag: inconclusive

How did CC1O[C@@H](OC2CC[C@@]3(C=O)C4CC[C@]5(C)C(C6=CC(=O)OC6)CC[C@@]5(O)C4CC[C@]3(O)C2)C(O)C(O)C1O (some centres undefined) do in these assays?
ERK AVP inh: 14%

What do the screens show for `O=C(CSc1nnc2c3c4c(sc3ncn12)CCCC4)NCc1ccco1`?
HEK293 cAMP cs: 13µM*; CRE Fsk mod: 8%; Tau filament bind: 0%; ERK AVP inh: 15%; TSHR ag: inconclusive

Results for Nc1ncnc2c1ncn2[C@@H]1O[C@@H](COP(=O)(O)CP(=O)(O)OP(=O)(O)O)[C@H](O)[C@@H]1O ?
HEK293 cAMP cs: inconclusive; CRE Fsk mod: -8%; Tau filament bind: 8%; ERK AVP inh: 7%; TSHR ag: inconclusive

How did C[C@@H]1O[C@@H](O[C@H]2C[C@@H](O)[C@]3(CO)[C@@H]4[C@@H](O)C[C@]5(C)[C@H]([C@@H]6COC(=O)C6)CC[C@@]5(O)[C@H]4CC[C@@]3(O)C2)[C@H](O)[C@H](O)[C@@H]1O do in these assays?
HEK293 cAMP cs: 25µM*; CRE Fsk mod: 2%; Tau filament bind: -9%; ERK AVP inh: 4%; TSHR ag: inconclusive

Results for CC(C)[C@@]1(NC(=O)[C@H]2C[C@H]3c4cccc5[nH]cc(c45)C[C@@H]3N(C)C2)O[C@]2(O)[C@H]3CCCN3C(=O)[C@H](Cc3ccccc3)N2C1=O ?
HEK293 cAMP cs: -5%; CRE Fsk mod: -23%; Tau filament bind: 33%; TSHR ag: -39%

Results for COc1cc([C@@H](O)CN)ccc1O ?
HEK293 cAMP cs: -5%; CRE Fsk mod: -4%; Tau filament bind: 3%; ERK AVP inh: 10%; TSHR ag: 5%

How did Cc1cc(NC(=O)COC(=O)c2c(C)nn(Cc3ccccc3Cl)c2Cl)no1 do in these assays?
HEK293 cAMP cs: inconclusive; CRE Fsk mod: 2%; Tau filament bind: 130%; ERK AVP inh: -8%; TSHR ag: inconclusive

How did CC1N(P(=O)(c2ccccc2)c2ccccc2)CC(O)(c2ccccc2)CC12CC2 (centres undefined) do in these assays?
HEK293 cAMP cs: 16µM*; CRE Fsk mod: inconclusive; Tau filament bind: 16%; ERK AVP inh: 4%; TSHR ag: inconclusive

Results for COC(=O)c1c(N)n(Cc2ccc(OC)cc2)c2nc3ccccc3nc12 ?
HEK293 cAMP cs: 14%; CRE Fsk mod: 16µM*; Tau filament bind: inconclusive; ERK AVP inh: -26%; TSHR ag: -5%

How did COc1cc2c(cc1O)CCN[C@H]2C do in these assays?
HEK293 cAMP cs: 3%; CRE Fsk mod: inconclusive; Tau filament bind: inconclusive; TSHR ag: 2%
